These molecules were tested on HCI01 (cells of a triple-negative basal-like breast cancer xenograft) (assay: cell viability of combination (% of vehicle); higher = less cytotoxic). Conditions: 1 µM; 72 h; partner dose: 10 nM.
Protocol: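 PDX cells were treated for 72 h with each drug at 1 µM plus carfilzomib (10 nM; 100 nM for WHIM2). Luciferase viability is expressed as percent of vehicle.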

| Structure (SMILES) | cell viability of combination |
| --- | --- |
| CCCCCCCCCCCC[N+](C)(C)CCOc1ccccc1.[Br-] [Domiphen Bromide] + CC(C)C[C@H](NC(=O)[C@H](CCc1ccccc1)NC(=O)CN1CCOCC1)C(=O)N[C@@H](Cc1ccccc1)C(=O)N[C@@H](CC(C)C)C(=O)[C@@]1(C)CO1 [Carfilzomib] | 71.1 |
| CCCCCCCCCCCCCCCC[n+]1ccccc1.[Cl-] [Cetylpyridinium Chloride] + CC(C)C[C@H](NC(=O)[C@H](CCc1ccccc1)NC(=O)CN1CCOCC1)C(=O)N[C@@H](Cc1ccccc1)C(=O)N[C@@H](CC(C)C)C(=O)[C@@]1(C)CO1 [Carfilzomib] | 77 |
| Cc1cc(C(C#N)c2ccc(Cl)cc2)c(Cl)cc1NC(=O)c1cc(I)cc(I)c1[O-].[Na+] (stereo not given) [Closantel Sodium] + CC(C)C[C@H](NC(=O)[C@H](CCc1ccccc1)NC(=O)CN1CCOCC1)C(=O)N[C@@H](Cc1ccccc1)C(=O)N[C@@H](CC(C)C)C(=O)[C@@]1(C)CO1 [Carfilzomib] | 68.9 |
| Cc1cc(C(C#N)c2ccc(Cl)cc2)c(Cl)cc1NC(=O)c1cc(I)cc(I)c1O (stereo not given) [Closantel] + CC(C)C[C@H](NC(=O)[C@H](CCc1ccccc1)NC(=O)CN1CCOCC1)C(=O)N[C@@H](Cc1ccccc1)C(=O)N[C@@H](CC(C)C)C(=O)[C@@]1(C)CO1 [Carfilzomib] | 70.3 |
| CCCCCCCCCCCCCCCC[N+](C)(C)C.[Br-] [Cetrimonium Bromide (CTAB)] + CC(C)C[C@H](NC(=O)[C@H](CCc1ccccc1)NC(=O)CN1CCOCC1)C(=O)N[C@@H](Cc1ccccc1)C(=O)N[C@@H](CC(C)C)C(=O)[C@@]1(C)CO1 [Carfilzomib] | 72.8 |

Source: the supplement of paper PMC6992640
